Screen size: about 370,000 compounds; about 620 (0.17%) were called active. The sample holds actives, similar compounds and a random draw of the others, so the mix is not that of the screen.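 How the source made its calls: active means inhibition above the mean inhibition of all tested compounds plus 3 SD, set per campaign (cut at about 52% in these data); inactive means the rest.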
What follows are compounds tested against Nuclear receptor coactivator 2 (Homo sapiens) (UniProt Q15596) (assay: inhibition of GAL4-SRC2 driven luciferase reporter, primary screen, SRC2 inhibitor project, cell-based, luminescence (AID 651957;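 further: 0% = DMSO treated cells and 100% = cells given Gossypol at 36 µM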)). Conditions: HEK293 GAL4-SRC2 luciferase reporter, at 9 µM, stronger effect = higher value.
Sequence of Nuclear receptor coactivator 2 (Homo sapiens) (Q15596 whole entry, looked up, the tested form may be a part): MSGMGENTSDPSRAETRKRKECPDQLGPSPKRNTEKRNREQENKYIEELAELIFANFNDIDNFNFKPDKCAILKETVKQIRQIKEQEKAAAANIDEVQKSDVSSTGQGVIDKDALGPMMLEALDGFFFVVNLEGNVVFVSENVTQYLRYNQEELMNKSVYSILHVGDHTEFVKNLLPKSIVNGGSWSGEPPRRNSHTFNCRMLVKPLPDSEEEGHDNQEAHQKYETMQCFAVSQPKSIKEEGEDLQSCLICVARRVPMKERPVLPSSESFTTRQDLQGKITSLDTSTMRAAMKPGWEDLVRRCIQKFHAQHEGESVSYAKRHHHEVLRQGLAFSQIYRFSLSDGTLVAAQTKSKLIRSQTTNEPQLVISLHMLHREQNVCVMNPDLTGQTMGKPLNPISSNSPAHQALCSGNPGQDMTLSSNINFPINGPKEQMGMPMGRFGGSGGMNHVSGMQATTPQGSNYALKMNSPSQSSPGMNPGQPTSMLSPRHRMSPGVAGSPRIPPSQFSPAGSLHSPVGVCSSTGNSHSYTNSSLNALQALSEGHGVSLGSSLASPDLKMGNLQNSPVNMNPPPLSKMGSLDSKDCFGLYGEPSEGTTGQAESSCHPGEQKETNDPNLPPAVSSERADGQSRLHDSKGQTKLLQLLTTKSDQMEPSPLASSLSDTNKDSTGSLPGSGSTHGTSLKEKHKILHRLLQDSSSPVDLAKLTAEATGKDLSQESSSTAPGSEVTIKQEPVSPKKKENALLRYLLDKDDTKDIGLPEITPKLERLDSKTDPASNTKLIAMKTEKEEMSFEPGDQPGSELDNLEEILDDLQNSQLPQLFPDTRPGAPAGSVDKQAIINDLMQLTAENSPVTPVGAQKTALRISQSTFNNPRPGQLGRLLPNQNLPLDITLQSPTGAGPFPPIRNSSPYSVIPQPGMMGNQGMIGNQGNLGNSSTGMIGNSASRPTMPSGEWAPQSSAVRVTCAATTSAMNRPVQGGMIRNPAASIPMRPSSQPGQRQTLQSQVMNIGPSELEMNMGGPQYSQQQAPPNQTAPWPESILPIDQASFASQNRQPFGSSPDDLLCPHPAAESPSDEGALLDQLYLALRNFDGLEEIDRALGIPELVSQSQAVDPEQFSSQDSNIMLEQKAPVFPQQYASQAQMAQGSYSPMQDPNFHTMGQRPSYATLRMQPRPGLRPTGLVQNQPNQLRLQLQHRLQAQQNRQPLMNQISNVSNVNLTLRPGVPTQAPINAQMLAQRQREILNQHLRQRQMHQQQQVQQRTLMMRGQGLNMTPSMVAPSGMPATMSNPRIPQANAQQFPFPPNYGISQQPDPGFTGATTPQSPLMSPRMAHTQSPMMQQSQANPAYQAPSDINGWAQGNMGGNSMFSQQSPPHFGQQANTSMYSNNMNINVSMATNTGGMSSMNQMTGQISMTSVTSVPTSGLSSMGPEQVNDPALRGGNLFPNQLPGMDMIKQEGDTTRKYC

SMILES	inhibition
C=CCNC(=O)c1sc(SC)cc1-c1ccc(Cl)cc1	3.88% (inactive)
Cc1nnc(NC(=O)CSc2nccn2-c2cccc(C)c2C)s1	-5.88% (inactive)
COc1ccc(C(C#N)=C2C=CC(=NO)c3ccccc32)cc1	23.7% (inactive)
CC(C)CNc1cccc2c1S(=O)(=O)N(Cc1cn(Cc3ccccc3C(F)(F)F)nn1)Cc1ccccc1O2	2.85% (inactive)
O=S1(=O)c2ccc(Br)cc2OC[C@@H](Cc2ccccc2)N1Cc1cn(Cc2ccco2)nn1	-13.6% (inactive)
CCOC(=O)N1CCN(C(=O)C[C@H]2C[C@@]3(C(=O)OC)C(=C[C@H](C(C)(C)C)O[C@@H]3C)N(Cc3ccc(Cl)cc3Cl)C2=O)CC1	23.9% (inactive)
CCCC(CCC(=O)OC)(C(=O)OCC)c1csc(N)n1 (stereo not given)	11% (inactive)
O=C1CC[C@@H](COc2ccc3[nH]cc(-c4ccccc4)c3c2-c2ccccc2)N1	4.07% (inactive)
COC(=O)c1cc(S(=O)(=O)N2CCN(c3ccccc3C)CC2)cn1C	20.3% (inactive)
O=C(NCc1ccccc1)[C@H]1CCCN1C(=O)[C@H]1CCCN1C(=O)N1CCOCC1	3.99% (inactive)
O=C(NC(=S)N1CCN(Cc2ccccc2)CC1)c1ccccc1	-12.4% (inactive)
COC(=O)[C@@H]1C[C@@]2(O)[C@@H](O)[C@@H](O)[C@@H](O)C[C@H]2N1Cc1ccc(C)s1	-14.3% (inactive)
COc1ccc2c(c1)CCC/C2=N\OC(=O)c1ccccc1F	4.64% (inactive)
Cc1nc(=O)c(-c2ccccc2)c(C)n1-c1ccc(Br)cc1	-29.2% (inactive)
Cc1cccc(Nc2nc3c(S(=O)(=O)c4ccccc4)nnn3c3ccccc23)c1C	6.13% (inactive)
CCOC(=O)[C@]12CCCCC/C=C\1N(Cc1ccc(OC)cc1)C(=O)[C@H]2CC(=O)N1CCOCC1	8.19% (inactive)
CC(=O)c1cc(-c2ccc3ccccc3c2)c(=O)n2c1CCC2	-32.7% (inactive)
CC(C)Cc1nc(Nc2ccc(S(=O)(=O)N3CCCC3)cc2)c2nnn(Cc3ccccc3)c2n1	-14.5% (inactive)
COC(=O)C1=C(C)N(Cc2ccc(C(F)(F)F)cc2)C(=NCc2ccc(C(F)(F)F)cc2)NC1c1cccc(Cl)c1 (stereo not given)	-4.35% (inactive)
CCCC(=O)N1CCC1(C)C(=O)NCc1ccc(SC)cc1 (stereo not given)	-38.9% (inactive)
Cc1ccc(CSc2nnc(SCC(=O)NN=Cc3cc(Br)ccc3F)s2)cc1	15% (inactive)
Cc1nc(-c2ccccc2)cn2c1nc1ccccc12	7.57% (inactive)

SMILES	inhibition
COc1cccc(CC(=O)N2CCN(C(=O)C(=O)c3cccc(C(F)(F)F)c3)CC2)c1	7.57% (inactive)
COc1ccc(CN2C(=O)N3Cc4cc(OC)ccc4C3CS2(=O)=O)cc1 (stereo not given)	15.8% (inactive)
COc1ccc(/C=C/C(=O)NC(=S)N2CCCC(C(N)=O)C2)cc1 (stereo not given)	-8.4% (inactive)
CC(=O)Nc1ccc(NC(=O)C(C)n2c3ccccc3c3nc(=O)cc(C)n32)cc1 (stereo not given)	-6.71% (inactive)
CCCCn1c(N)c(N(CC)C(=O)c2ccc(N(C)S(=O)(=O)c3ccc(C)cc3)cc2)c(=O)[nH]c1=O	-16.6% (inactive)
CC(=O)C1=C(C)N(Cc2ccccc2)C(=S)NC1c1cccc(Br)c1 (stereo not given)	-0.56% (inactive)
CCNC(=S)N1CCC(c2nc3cc(C)c(C)cc3[nH]2)CC1	-32.6% (inactive)
O=C(CSc1nnc(-c2ccccn2)n1-c1ccccc1)Nc1ccc2cn[nH]c2c1	-5.6% (inactive)
C=CCN1[C@@H](Cc2ccccc2)COc2cccc(N3CCSCC3)c2S1(=O)=O	10.1% (inactive)
N=c1n(CCc2ccccc2)c2ccccc2n1Cc1ccccc1F	2.8% (inactive)
COc1cc(F)ccc1-c1cc(C(=O)NCC2CCCCC2)[nH]n1	-20% (inactive)
Cc1ccc(C2=CCN(C)C(=O)N2c2ccc(Cl)cc2)cc1	30.5% (inactive)
Cc1[nH]n(C(N)=S)c(=O)c1N=Nc1ccc(Cl)cc1Cl	-13.3% (inactive)
CC1CCC2(CC1)NC(=O)N(CC(=O)NCc1ccco1)C2=O (stereo not given)	-29.4% (inactive)
O=C(CSc1nnc(-c2ccccc2)n1Cc1ccco1)Nc1ccccc1-c1ccccc1	-16.5% (inactive)
Cc1cccc(CS(=O)(=O)c2ncc(Cl)c(C(=O)Nc3ccc(F)cc3)n2)c1	62.1% (active)
Nn1c(SCC(=O)Nc2ccc(S(N)(=O)=O)cc2)nnc1-c1n[nH]c2c1CCC2	10.6% (inactive)
O=C(COC(=O)c1cnccn1)Nc1cccc2ccccc12	-4.93% (inactive)
C=CCOc1ccc(C(=O)Nc2ccccc2C(=O)N2CCCC2)cc1	-24.2% (inactive)
CC(=O)OC12CCCN(C1)/C(=C/c1ccncc1)C2 (stereo not given)	12.7% (inactive)
CCC(C)(C(=O)NC1CCCCC1)N(C)C(=O)c1ccc2c(c1)OCO2 (stereo not given)	-11.6% (inactive)
CCOc1ccc(S(=O)(=O)NCCCn2ccnc2)cc1NC(C)=O	12.2% (inactive)

SMILES	inhibition
Cc1ccc2nc(-c3ccccc3)c(CC3CCCCC3)n2c1	-25.6% (inactive)
COc1ccc(OC)c(NC(=O)c2cc(-c3cc(F)ccc3OCC3CCCO3)n[nH]2)c1 (stereo not given)	75.3% (active)
C/C=C/c1ccc(OCC(O)CN2CCCCCCC2)c(OC)c1 (stereo not given)	11.7% (inactive)
CCOc1ccc(NC(=S)NC(=O)/C=C/c2ccc(OC)cc2)c([N+](=O)[O-])c1	95.6% (active)
CC(=O)NCc1ccc(S(=O)(=O)NC2CCN(Cc3ccccc3)CC2)cc1	6.61% (inactive)
CCNc1nc(NC(C)C)nc(OCCOC(=O)c2ccccc2)n1	-5.88% (inactive)
CCOC(=O)C(C(=O)c1ccccc1)C(c1ccccc1)c1nccc2ccccc12 (stereo not given)	14.8% (inactive)
CS(=O)(=O)N1CCN=C1SCc1ccc(F)cc1	-10.1% (inactive)
COCCCNC(=O)C[C@H]1C[C@@]2(C(=O)OC)C(=C[C@H](C(C)(C)C)O[C@@H]2C)N(Cc2ccc(Cl)cc2Cl)C1=O	16.8% (inactive)
CC(C)CNc1cccc2c1S(=O)(=O)N(Cc1cn(Cc3ccc(Cl)cc3)nn1)Cc1ccccc1O2	26.6% (inactive)
CCCc1nc(SCC(=O)N2CCCC2)c2c(=O)n(C)c(=O)n(C)c2n1	2.56% (inactive)
CC(OC(=O)CN1C(=O)C2CCCCC2C1=O)C(=O)Nc1ncc(Cl)cc1Cl (stereo not given)	1.55% (inactive)
CCOC(=O)c1sc(N)c(C#N)c1COC(=O)C1=COCCO1	7.27% (inactive)
C=CCn1c(SCC(N)=O)nnc1-c1ccccc1OC	-9.59% (inactive)
O=C(COC(=O)CN1C(=O)C2CCCCC2C1=O)Nc1ccc(F)c(F)c1F (stereo not given)	-13.3% (inactive)
COc1ccc(C2=CN(Cc3ccccc3)C(c3ccc(OC)cc3)CC2=O)cc1 (stereo not given)	12.8% (inactive)
O=C(c1ccco1)N(Cc1nc2ccccc2c(=O)[nH]1)C1CCCC1	2.27% (inactive)
O=S1(=O)c2c(cccc2N2CC[C@H](O)C2)O[C@@H]2CCN1C2	-22.3% (inactive)
CCOC(=O)CNc1nc(Cl)nc(Nc2ccc(OC)cc2OC)n1	-23.9% (inactive)
O=C(Nc1ccccc1Cl)/C(Cl)=C(\Cl)S(=O)c1ccccc1 (stereo not given)	85.5% (active)
NS(=O)(=O)c1ccc(CCNC(=O)CN2C(=O)c3ccccc3S2(=O)=O)cc1	1.66% (inactive)
COc1cc(Cl)c(C)cc1NC(=O)COC(=O)c1cc(SC)ccc1Cl	-3.4% (inactive)

SMILES	inhibition
O=C(O)C1C2C=CC(C2)C1C(=O)N1CCN(CCO)CC1 (stereo not given)	-0.51% (inactive)
COc1cc(/C=C/C(=O)OCC(=O)Nc2cccc(Oc3ccccc3)c2)ccc1O	11.1% (inactive)
CCOc1cc(/C=C(/C#N)c2ccc(Cl)cc2)cc(Cl)c1OCC(=O)O	56.9% (active)
O=C(Nc1nc2ccc(Cl)cc2s1)c1cc(-c2ccc(Cl)cc2)nc2ccccc12	-2.88% (inactive)
CC(CCN1CCC(C(O)(c2ccccc2)c2ccccc2)CC1)Oc1ccc(C(F)(F)F)cc1 (stereo not given)	-7.91% (inactive)
O=C(Nc1ccccc1)N1CCN(Cc2nc3ccccc3c(=O)[nH]2)CC1	-10.6% (inactive)
Cc1ccccc1NC(=O)Cn1nnc(-c2ccccc2F)n1	11.4% (inactive)
Cc1ccc(NC(=O)c2cc(C)nn2-c2ccccc2)c(C)c1	4.89% (inactive)
CCOC(=O)C1=C(C)NC2=C(C(=O)CC(C)(C)C2)C1c1ccc2c(c1)OCO2 (stereo not given)	11.6% (inactive)
CC1(C)CC(N2CCN(C(c3ccccc3)c3ccccc3)CC2)=CC(=[N+]2CCCCC2)C1	24.5% (inactive)
C[C@@H]1COc2cccc(N3CCCC3)c2S(=O)(=O)N1C	-9.18% (inactive)
O=C(NC1CCCCN(Cc2cccc(C(F)(F)F)c2)C1=O)c1ccccc1I (stereo not given)	18.9% (inactive)
Cc1sc2ncn(CC(=O)NCCCC(=O)NCc3ccc(F)cc3)c(=O)c2c1C	-10.8% (inactive)
Cc1nnnn1/C(=C\c1ccccc1)C(=O)OCC(=O)N1CC2(C)CC1CC(C)(C)C2 (stereo not given)	32.3% (inactive)
Cc1ccc2nc(-c3ccc(Br)cc3)cn2c1	60.3% (active)
C=CCN1C(=O)[C@H](CC(=O)NCCCN2CCCC2=O)[C@@]2(C(=O)OCC)CCCC=C12	-13.7% (inactive)
OCC[C@H]1C[C@H](O)[C@@H](O)[C@]2(CCc3ccccc3O2)O1	3.27% (inactive)
O=C(NCCC1=CCCCC1)C1CCN(S(=O)(=O)c2ccc(Cl)s2)CC1	-18.3% (inactive)
Cc1nnc(SCC(=O)N2c3ccccc3C(C)(c3ccc(Cl)cc3)CC2(C)C)s1 (stereo not given)	-11.4% (inactive)
